Molecules are shown by their SMILES. Records with an inconclusive call do not appear. Active and inactive are the calls of the source. Calls follow the shape of the dose curve; as a rule, active = well fitted inhibition curve with a large enough effect; inconclusive = small, poorly fitted or top-dose-only effect; inactive = no such curve, though single readings can be large or run the other way.
Potency is read from the fitted curve at half-maximal effect.

The nature of the test: InCell qHTS Assay for Inhibitors of the mTORC1 Signaling Pathway in MEF (Tsc2-/-, p53-/-) Cells: Hit Validation.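 Also: phospho-S6 Ser235/236 signal normalized to propidium iodide cell count per well; nearly all actives have a fitted effect of over 75% in size.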 The settings on record: phospho-rpS6 immunofluorescence, 24 h; activity change, negative = inhibition: at 38.3 µM (top of the series).
For `Cc1cccc(-n2nnnc2S(C)(=O)=O)c1`, the Potency is 3.29 µM (active).
Consider `Cc1ccc(CS(=O)(=O)c2ncc(Cl)c(C(=O)Nc3nnc(C(C)C)s3)n2)cc1`, for which the Potency was 6.56 µM (active).
For `COc1ccc(NS(=O)(=O)c2ccc(-n3cccn3)cc2)cc1OC`, the activity change, negative = inhibition was -100%.
Same read-out and setting: the result for `Cc1ccc(C(=O)CC2(O)C(=O)N(Cc3ccccc3F)c3ccccc32)cc1` (configuration not stated) reads -100%; that for `COc1ccccc1CNC(=O)CCCn1c(=O)c2cccn2c2ccccc21`, -100%.
On the same count and under the same terms, the result for `Cc1cccc(N2CCN(C(=O)C3CCN(C(=O)c4cc5sccc5n4C)CC3)CC2C)c1` (configuration not stated) reads -100%; that for `CCOC(=O)c1ccc2ncc(C(=O)OCC)c(NCCc3ccc(OC)c(OC)c3)c2c1`, -100%.
With `COCCCNC(=O)c1ccc(CSc2nc3cccnc3n2Cc2ccc(OC)cc2)cc1`, the activity change, negative = inhibition was -100%.
On the same count and under the same terms, the result for `CCN1CCN(C(=O)Cn2ncc3c4ccccc4n(Cc4c(C)cc(C)cc4C)c3c2=O)CC1` reads -100%.
The same measure, in the same setting: for `Cc1ccc(Nc2nc(C(N)=O)c(NC(=O)c3ccccc3Br)s2)cc1` the value was -17.8%.
With `CCCCS(=O)(=O)c1oc(-c2ccc(F)cc2)nc1S(=O)(=O)c1ccc(C)cc1`, the Potency was 5.85 µM (active).
With `Cc1ccccc1NC(=O)c1c(NC(=O)C(F)(F)F)sc2c1CCCCC2`, the activity change, negative = inhibition was -100%.
`Cc1cccc(-n2ncc3c(Nc4c(C)cc(C)cc4C)ncnc32)c1`: the activity change, negative = inhibition was -100%.
Same read-out and setting: for `COc1ccc(CCNC(=O)c2ccc3c(c2)N(Cc2ccccc2)CCS3)cc1OC` the value was -100%; for `Cc1ccc(C2c3c(-c4ccccc4O)n[nH]c3C(=O)N2CCc2ccccc2)cc1` (configuration not stated), -100%; for `Cc1nc2ccc(S(=O)(=O)CCC(=O)Nc3ccc(Cl)cc3)cc2s1`, -100%.
As for `CCS(=O)(=O)c1oc(-c2ccc(F)cc2)nc1S(=O)(=O)c1ccc(Br)cc1`, the Potency was 3.69 µM (active).
As for `O=C(NC1CCCCC1)/C(=C/c1ccc(Cl)cc1)NC(=O)c1ccccc1`, the activity change, negative = inhibition was -22.5%.
The same measure, in the same setting: the result for `Cc1ccc(NC(=O)CCS(=O)(=O)c2ccc3nc(C)sc3c2)cc1` reads -100%; that for `CCOC(=O)C1CCN(C(=O)CSc2c3c(nc4ccc(Cl)cc24)CCCC3)CC1`, -100%; that for `Cc1ccc(-c2nnc(Nc3ccc(O)cc3)c3ccccc23)cc1S(=O)(=O)N1CCCCC1`, -100%.
Same read-out and setting: for `Cc1ccc(-n2ncc(C(=O)NCCCN3CCc4ccccc4C3)c2C2CCN(C(=O)OC(C)(C)C)CC2)c(C)c1` the value was -100%.
Still for that read-out and setting: for `COc1cc(C2CC(=O)Nc3cc4c(cc32)OCCO4)cc(Br)c1OC` (configuration not stated) the value was -100%; for `O=S(=O)(NCc1nc2cccnc2n1Cc1ccccc1Cl)c1ccc(F)c(Cl)c1`, -100%.
On to `CCCN1C(=O)C(O)(CC(=O)c2ccc(CC)cc2)c2ccccc21` (configuration not stated), for which the activity change, negative = inhibition is -100%.
Regarding `CCN(c1ccccc1)S(=O)(=O)c1ccc(NC(=O)c2nc(S(C)(=O)=O)ncc2Cl)cc1`, the Potency was 3.69 µM (active).
Still for that read-out and setting: for `O=C(NCc1ccccc1)c1nc(S(=O)(=O)Cc2ccccc2)ncc1Cl` the value was 5.85 µM (active).
With `CCOC(=O)c1ccc(N2C(=O)c3n[nH]c(-c4cccs4)c3C2c2cccc(F)c2)cc1` (configuration not stated), the activity change, negative = inhibition was -100%.
On the same count and under the same terms, for `Cc1ccc(-c2nnc(Nc3cccc(Cl)c3)c3ccccc23)cc1S(=O)(=O)N1CCN(C)CC1` the value was -100%; for `Cc1cc(C)c(-c2n[nH]c3c2C(c2ccccc2F)N(Cc2ccco2)C3=O)c(O)c1` (configuration not stated), -100%; for `C#CCN1C(=O)C(O)(CC(=O)c2ccc(OC)c(OC)c2)c2cc(Br)ccc21` (configuration not stated), -100%.
On the same count and under the same terms, for `N#Cc1ccc(-c2cccs2)nc1SCc1c(F)cccc1Cl` the value was -16.8%.
On the same count and under the same terms, for `FC(F)(F)c1cccc(Nc2nc3nonc3nc2Nc2ccc(Cl)cc2)c1` the value was -100%; for `COc1ccc(N(C)C(=O)c2cc(S(=O)(=O)N3CCc4ccccc43)cn2C)c(OC)c1`, -100%.
As to `COc1ccccc1NC(=O)C1=C(C)Nc2nc(SCc3ccccc3)nn2C1c1cccs1` (configuration not stated), the activity change, negative = inhibition was -100%.
Still for that read-out and setting: for `COc1ccc(C)cc1NC(=O)CCNS(=O)(=O)c1cccc2nonc12` the value was -100%.
The same measure, in the same setting: the result for `Cc1ccc(CN2C(=O)c3ccccc3Sc3ccc(C(=O)NCCCN4CCOCC4)cc32)cc1` reads -100%.

The values are drawn from PubChem BioAssay AID651791 (National Center for Advancing Translational Sciences (NCATS), 2012).
